According to PubChem BioAssay AID588590 (National Center for Advancing Translational Sciences (NCATS), 2011):
The whole screen tested about 390,000 compounds, of which about 4,000 (1%) were called active. Inconclusive results (about 7%) are left out. The call rests on the fitted dose curve; in most records, active means well fitted inhibition curve with a large enough effect; inconclusive means small, poorly fitted or top-dose-only effect, or another doubt; inactive means no such curve, though single readings can be large or run the other way. Shown is part of a subset that was picked to be rich in actives.

biological target: DNA polymerase iota (Homo sapiens) (UniProt Q9UNA4); experiment: qHTS for Inhibitors of Polymerase Iota; details: Pol iota fluorescent replication assay, 10 min; series mostly up to 115 µM; activity, negative = inhibition: at the top concentration
From the text: DNA polymerases, such as Pol iota, are specifically involved in DNA repair. Pol iota specifically plays an important role in translesion synthesis, where the normal high-fidelity DNA polymerases cannot proceed and DNA synthesis stalls. […] Thus, while pol eta's (and most likely iota's) normal function is to protect humans against the deleterious consequences of DNA damage, under certain conditions they can have deleterious effects on human health. As a consequence, we propose to utilize a high throughput replication assay to identify small molecule inhibitors of pol iota.
In a collaboration between the National Institute of Child Health & Human Development (NICHD) and NIH Chemical Genomics Center, a high-throughput, fluorescent screen was developed to screen the NIH Molecular Libraries Small Molecule Repository (MLSMR). This screen is used to identify inhibitors of pol iota.
NIH Chemical Genomics Center [NCGC]
NIH Molecular Libraries Probe Centers Network [MLPCN]
Assay Submitter (PI): Roger Woodgate, NICHD)
Three microliters of reagents (buffer in column 3 and 4 as negative control and 10 nM Pol iota in columns 1, 2, and 5-48) will be dispensed into 1,536-well black solid-bottomed plate. Compounds (23 nL) will be transferred via Kalypsys pin tool equipped with 1536-pin array. The plates will then be incubated for 15 min at room temperature, and 1 µL substrate (50 nM final concentration) will be added to start the reaction and kinetically read twice at 0 min and 10 min on the Viewlux reader.
Potency means the concentration at half of the fitted maximal effect.

DNA polymerase iota (Homo sapiens), sequence (Q9UNA4 whole entry, looked up): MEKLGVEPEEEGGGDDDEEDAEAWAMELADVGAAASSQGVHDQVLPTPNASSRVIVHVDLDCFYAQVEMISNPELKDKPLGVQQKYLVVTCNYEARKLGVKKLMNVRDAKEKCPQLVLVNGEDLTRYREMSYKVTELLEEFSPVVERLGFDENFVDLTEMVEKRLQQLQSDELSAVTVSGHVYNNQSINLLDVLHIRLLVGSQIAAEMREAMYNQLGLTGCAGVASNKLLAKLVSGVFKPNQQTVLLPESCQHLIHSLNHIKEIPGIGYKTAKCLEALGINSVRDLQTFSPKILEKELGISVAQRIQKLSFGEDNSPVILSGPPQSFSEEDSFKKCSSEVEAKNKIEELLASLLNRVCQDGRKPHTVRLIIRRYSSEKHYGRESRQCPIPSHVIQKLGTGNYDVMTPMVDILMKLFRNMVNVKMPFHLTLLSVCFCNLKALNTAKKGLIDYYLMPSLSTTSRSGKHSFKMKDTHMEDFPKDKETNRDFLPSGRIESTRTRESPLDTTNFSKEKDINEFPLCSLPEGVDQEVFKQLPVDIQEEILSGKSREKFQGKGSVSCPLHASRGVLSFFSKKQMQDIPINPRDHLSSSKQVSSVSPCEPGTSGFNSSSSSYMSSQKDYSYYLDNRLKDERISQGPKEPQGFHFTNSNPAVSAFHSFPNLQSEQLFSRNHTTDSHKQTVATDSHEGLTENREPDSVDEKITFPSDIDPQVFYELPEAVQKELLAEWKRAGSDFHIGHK

Structure (SMILES) | activity, negative = inhibition | Potency
COC(=O)c1ccc(COc2ccc(/C=C/C(=O)c3ccc(OC)c(CSCC(=O)O)c3)cc2OC)cc1 |  | 20 µM (active)
COc1ccc(NC(=O)c2ccc3oc(=O)c(S(=O)(=O)c4ccc(F)cc4)cc3c2)c(OC)c1 | 18.3% (inactive) | 
CCOC(=O)N1CCC(C(N)=O)CC1 | 10.7% (inactive) | 
O=C(Nc1ccc(C(=O)O)cc1)/C(=C\c1ccccc1)NC(=O)c1ccc(Br)cc1 | 17.3% (inactive) | 
CCCc1nc2sc3c(c2c(=O)n1NC(=O)CCCl)CCCC3 | -14.2% (inactive) | 
Cc1cccn2c(=O)c(/C=C(\C#N)S(=O)(=O)c3ccc(Cl)cc3)c(N3CCC(C(N)=O)CC3)nc12 | -8.99% (inactive) | 
Cc1ccc(N2CC(c3nnc(Cc4ccccc4Cl)o3)CC2=O)cc1 (configuration not stated) | -8.99% (inactive) | 
CCOc1ccccc1NC(=O)CN1CCN(S(=O)(=O)c2ccc(Br)cc2)CC1 | 3.35% (inactive) | 
COc1ccc(CCNC2=C(Cl)C(=O)N(Cc3ccccc3)C2=O)cc1OC | -22.1% (inactive) | 
CCOC(=O)c1c(NC(=O)Cc2coc3ccc(CC)cc23)sc2c1CCC2 | 20.1% (inactive) | 
Cc1ccn2c(=O)nc(SCC(=O)NCc3ccc4c(c3)OCO4)nc2c1 |  | 44.7 µM (active)
O=[N+]([O-])c1cc(-c2nc(-c3ccccc3)no2)ccc1NCc1ccco1 | -8.87% (inactive) | 
Cc1noc(C)c1S(=O)(=O)Nc1ccc(C(=O)O)cc1 | -10.9% (inactive) | 
CC1CCCN(C(=O)c2cc(-c3ccco3)nc3ccccc23)C1 (configuration not stated) |  | 28.2 µM (active)
COc1ccccc1C(=O)Nc1c(C(=O)Nc2ccc(C)cc2)oc2ccccc12 | 22.7% (inactive) | 
O=c1[nH]c(CN2CCN(S(=O)(=O)c3ccc4c(c3)OCCO4)CC2)nc2sc3c(c12)CCCC3 | 3.88% (inactive) | 
COc1ccc(NC(=O)Nc2cccc(-c3noc(C)n3)c2)cc1 | 3.68% (inactive) | 
CCOc1ccc(Nc2c(S(=O)(=O)c3ccccc3)cnc3ccccc23)cc1 | -5.3% (inactive) | 
CC(C)c1ccc(NC(=O)Cn2nnc(C(=O)NCCc3ccccc3)c2N)cc1 |  | 79.4 µM (active)
O=C(CN1CCN(S(=O)(=O)c2cc(Cl)ccc2Cl)CC1)c1ccc(O)c(O)c1 |  | 10 µM (active)
CCOc1ccc(N=C2SC(C(=O)O)CC(=O)N2C)cc1 (configuration not stated) | 16.4% (inactive) | 

Structure (SMILES) | activity, negative = inhibition | Potency
CCc1nnc(NC(=O)c2ccc(S(=O)(=O)NC3CCCCC3)cc2)s1 | 4.68% (inactive) | 
Cc1ccc(Nc2nnc(-c3ccc(C)c(S(=O)(=O)N4CCCCC4)c3)c3ccccc23)cc1 | 17.1% (inactive) | 
O=c1[nH]n(-c2ccc([N+](=O)[O-])cc2)c(=O)c2ccccc12 |  | 10 µM (active)
Cc1ccc(NC(=O)CN2C(=O)C(c3ccc(F)cc3)=NC23CCCCCC3)c(C)c1 |  | 44.7 µM (active)
COc1ccc(CCNC(=O)c2nn(C)c3c2CSc2ccccc2-3)cc1OC | -19.9% (inactive) | 
N#Cc1ccsc1NC(=O)CN1CCN(S(=O)(=O)c2cc(Cl)ccc2Cl)CC1 | -9.21% (inactive) | 
CN(C(=O)CN1C(=O)/C(=C/c2ccc(Cl)cc2)SC1=S)C1CCS(=O)(=O)C1 (configuration not stated) | -7.32% (inactive) | 
Cc1[nH]c2ccccc2c1C(=O)C(=O)N(C)c1ccccc1 | 27.1% (inactive) | 
Cc1ccccc1OCC(=O)Nc1c(C(=O)Nc2ccccc2F)oc2ccccc12 | 48.3% (inactive) | 
C=CCc1cccc(/C=N/NC(=O)COc2ccc(-n3cnnn3)cc2)c1O | 27.2% (inactive) | 
COc1cc(Nc2nc(-c3ccc(OC)c(OC)c3)nc3ccccc23)cc(OC)c1 | 6.46% (inactive) | 
CC(C)c1ccc(Nc2nnc(SCC(=O)c3nnc(-c4ccccc4)o3)s2)cc1 |  | 22.4 µM (active)
Cc1ccc(C(=O)CC2(O)C(=O)N(CCc3ccccc3)c3ccc(Br)cc32)cc1 (configuration not stated) | 14.1% (inactive) | 
O=C(CCc1nc2sc3c(c2c(=O)[nH]1)CCCC3)NCC(=O)Nc1ccccc1Br |  | 50.1 µM (active)
Cc1noc2ncnc(NCc3ccccc3Cl)c12 | -9.96% (inactive) | 
COc1ccc(-c2oc3ncnc(NCCCO)c3c2-c2ccc(OC)cc2)cc1 | 97.6% (inactive) | 
O=C(COc1ccccc1)Nc1ccc(N2CCN(C(=O)c3cccs3)CC2)cc1 | 115% (inactive) | 
Cc1ccccc1N/N=C/c1ccc(N2CCOCC2)cc1 | -12.5% (inactive) | 
Cc1ccnc(-n2sc3ccccc3c2=O)n1 |  | 25.1 µM (active)
O=[N+]([O-])c1ccc(/C=C/c2ccc3cccnc3c2)cc1 | 15.2% (inactive) | 
COc1ccc(CNC(=O)c2cc3c(-c4ccccc4F)nn(C)c3s2)c(OC)c1 | -0.744% (inactive) | 

Structure (SMILES) | activity, negative = inhibition | Potency
O=C(Nc1ccc(Cl)cc1)c1cnn2c1NC(=C1CC1)C=C2C(F)F | 2.31% (inactive) | 
O=C(Nc1cccc(-c2nc3ccccc3o2)c1)c1cccc(Br)c1 | 7.05% (inactive) | 
Cc1cc[n+](C2CCCCC2)cc1 | 41.1% (inactive) | 
O=C(c1cc(-c2ccc(Cl)s2)nc2ccccc12)N1CCOCC1 | 9.16% (inactive) | 
O=C(N/N=C/c1ccco1)c1ccc(NC(=O)C2CC2)cc1 | -9.3% (inactive) | 
Fc1ccc(-c2ccc(-c3nn4c(-c5ccco5)nnc4s3)o2)cc1 | -5.94% (inactive) | 
COc1ccc(-n2c(=O)c3sc4ccccc4c3n(CC(=O)Nc3cccc(C)c3)c2=O)cc1 | 10.2% (inactive) | 
Cn1c(=O)nc2n(-c3ccc(Br)cc3)c3cccc(Cl)c3cc-2c1=O | 9.36% (inactive) | 
CC(=O)Nc1c2c(nn1-c1cccc(C)c1)CSC2 |  | 50.1 µM (active)
CC(=O)c1ccc(S(=O)(=O)N2CCC3(CC2)OCCO3)cc1 | 16.8% (inactive) | 
CN(C)NC(=O)C(NC(=O)c1ccc(N)cc1)C12CC3CC(CC(C3)C1)C2 (configuration not stated) |  | 35.5 µM (active)
CCCC12CN3CC(C)(CN(C1)C3c1ccccc1Cl)C2=O (configuration not stated) | -15.2% (inactive) | 
CC1CCN(c2nc3ccc(C(=O)N4CCN(c5ccccc5)CC4)cc3s2)CC1 | -4.14% (inactive) | 
Cc1ccc(NC(=O)CN2c3ccccc3S(=O)(=O)c3ccccc32)cc1F | 0.0463% (inactive) | 
CN1CCN(C(=O)c2ccc(NS(=O)(=O)c3ccccc3)cc2)CC1 | 20.4% (inactive) | 
Cc1ccc(S(=O)(=O)N(CC(=O)NCc2ccco2)c2ccccc2C)cc1 | 42.4% (inactive) | 
CCN(CC)/[N+]([O-])=N/OCOC(=O)Cc1c(C)n(C(=O)c2ccc(Cl)cc2)c2ccc(OC)cc12 | 7.56% (inactive) | 
COCCCNC(=O)Cc1ccc(-n2c(C)nc3cccnc32)cc1 | -18.4% (inactive) | 
COc1ccc(CCNC(=O)CCCn2c(=O)c3ccccc3n(Cc3ccc(F)cc3Cl)c2=O)cc1OC | 4.28% (inactive) | 
O=C(NC1=CC(=O)c2ccccc2C1=O)c1ccccc1 |  | 3.55 µM (active)
